The values that follow come from PubChem BioAssay (NCI).

Each structure is given as a SMILES string. The panel holds about 83,000 compounds, 20% with a hit somewhere; the sample as a whole holds those more often.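 Testing used 96-well plates and a 48-hour single-concentration exposure. Example: -40 means 40% of the starting cells died.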 Unmarked numbers belong to inactive results. Activity calls are given as the source filed them. The calls were made as follows: active = growth percent below 10; inactive = the rest.

Experiment in all cases: NCI-60 one-dose screen, 48 h (100 = growth as untreated, 0 = no growth, -100 = all killed)
In test [1] the test system is SK-MEL-2 melanoma. The following applies: 10 µM unless noted.
Test [2] concerns EKVX NSCLC. The settings on record: 10 µM unless noted.
Test [3] has as its system SN12C renal. The following applies: 10 µM unless noted.
Test [4] relates to UO-31 renal. The settings on record: 10 µM unless noted.
Test [5] concerns ACHN renal. The following applies: 10 µM unless noted.
Test [6] has as its system CAKI-1 renal. The settings on record: 10 µM.
For test [7], the system named is A498 renal. The settings on record: 10 µM unless noted.
For test [8], the system named is CCRF-CEM leukemia. The settings on record: 10 µM unless noted.
Test [9] relates to RPMI-8226 leukemia. The following applies: 10 µM unless noted.
The test system of test [10] is OVCAR-8 ovarian. The settings on record: 10 µM unless noted.
Test [11] concerns OVCAR-5 ovarian. The settings on record: 10 µM unless noted.
In test [12] the test system is OVCAR-4 ovarian. The settings on record: 10 µM unless noted.
The subject of test [13] is SK-OV-3 ovarian. The following applies: 10 µM unless noted.
Test [14] has as its system IGROV1 ovarian. The settings on record: 10 µM unless noted.
Test [15] relates to OVCAR-3 ovarian. The following applies: 10 µM unless noted.
Test [16] deals with HS 578T breast. The settings on record: 10 µM unless noted.
Test [17] relates to NCI/ADR-RES ovarian. The settings on record: 10 µM unless noted.
Test [18] concerns MOLT-4 leukemia. The following applies: 10 µM unless noted.
Test [19] relates to SR leukemia. The settings on record: 10 µM unless noted.

In the case of `CCn1c(SC)nnc1-c1cc2c([nH]c3ccccc32)c(-c2cccc(O)c2)n1`, the growth was 15.6% in [1]; 21.6% in [2]; 39.5% in [3]; 24.1% in test [4]; 30.5% in test [5]; 25.3% in [6]. Besides, the growth in test [7] was -2.24% (active); in test [8], 18.4%; in [9], 30.1%; in [10], 25.4%; in test [11], 48.8%; in test [12] it was 12.5%. The growth in [13] is 27.5%; in test [14], 35%; in test [15], -7.34% (active); in test [16] it was 12.3%; in [17] it was 8.9% (active).

Take `CCC1(C(N)=O)CC2C=CC1CC2` (stereo unspecified): the growth in test [1] is 124%; in [2], 115%; in test [3], 118%; in test [4], 90.8%; in test [5], 107%; in test [6], 96.6%. The growth is 95.7% in test [7]; 127% in [8]; 111% in test [18]; 109% in [19]; 89.1% in test [9]; 61.2% in test [10]. The growth was 108% in test [12]; 91.9% in test [13]; 115% in test [15]; 149% in test [16]; 244% in [17].

As to `c1ccc(CNCCN(CCNCc2ccccn2)Cc2ccc3ccccc3c2)nc1`, the growth was 9.46% (active) in [1]; 15.4% in test [2]; 7.67% (active) in [3]; -79.8% (active) in test [4]; -27.9% (active) in [5]; -81.8% (active) in test [6]. The growth in test [7] is -17.5% (active); in [8], 6.8% (active); in test [18] it was -24.3% (active); in [9] it was 10.6%; in test [10], 11.1%; in [11], 0.822% (active). Moreover, the growth in [12] is 0.169% (active); in test [13] it was -26% (active); in test [14], 7.31% (active); in test [15], 1.32% (active); in test [16], 41.3%; in [17] it was -13% (active).

Consider `NCC(=O)NS(=O)(=O)OC[C@H]1O[C@@H](n2cnc3c(N)ncnc32)[C@H](O)[C@@H]1O`, for which the growth is -34.4% (active) in [1]; 44.1% in test [2]; 1.03% (active) in test [3]; 6.08% (active) in test [4]; 11.8% in test [5]; 5.11% (active) in test [6]. Moreover, the growth in [8] was 21.7%; in [18] it was 1.15% (active); in test [19] it was 9.93% (active); in test [9], 18%; in test [10], -11.9% (active); in [11], 0.292% (active). The growth in test [12] was -22.1% (active); in test [15], 10%; in test [16], 16.1%; in [17], 2.07% (active).

Turning to `c1ccc2c(c1)Oc1cccnc1-n1nccc1-2`, the growth in [1] is 121%; in test [2], 104%; in test [3] it was 101%; in test [4] it was 101%; in test [5] it was 99.7%; in test [7], 87.2%. The growth in test [8] is 104%; in test [18], 109%; in [19] it was 94.2%; in test [9], 96.9%; in test [10], 99.6%; in test [11] it was 107%. Moreover, the growth in [12] was 110%; in test [14], 104%; in test [15], 108%; in [16] it was 90.1%; in test [17] it was 100%.

In the case of `O=c1c2ccccc2sc2c(NCCCNCCO)nc3ccccc3c12`, the growth is -35.6% (active) in [1]; 55.6% in [2]; 44.8% in test [3]; 28.9% in [4]; -7.87% (active) in [5]; 16.4% in [7]. Further, the growth in test [8] is -6.25% (active); in test [18] it was -20.4% (active); in test [19], -25.9% (active); in [9], -14.8% (active); in test [10], 17.7%; in test [11], 76.3%. Also, the growth in test [12] was 60.4%; in [13], 69.4%; in [14] it was 27%; in [15], 35.2%; in test [16], 34%; in [17], 31.5%.

With `CCN(CC)CCNC(=O)c1c(C)[nH]c(/C=C2\C(=O)Nc3cc(NC(=O)NC(=O)c4ccc(OC)cc4F)ccc32)c1C`, the growth was 128% in test [1]; 114% in [2]; 97.3% in test [3]; 96.2% in test [4]; 38.2% in [5]; 77.6% in [7]. Moreover, the growth is 42.4% in [8]; 38.2% in [18]; 10.6% in test [19]; 75.7% in [9]; 34% in test [10]; 120% in test [11]. The growth was 111% in [12]; 129% in [13]; 111% in test [15]; 84.4% in [16]; 88.3% in test [17].

On to `Cc1ccc(-c2cn3cc([N+](=O)[O-])ccc3n2)cc1`, for which the growth in test [1] is 71.5%; in [2] it was 67.4%; in test [3], 75.3%; in test [4] it was 57.2%; in test [5], 73.4%; in test [7], 57.6%. For the same compound, the growth in test [8] was 52.6%; in test [18], 57.6%; in test [19] it was 75.5%; in test [9], 72.6%; in test [10], 76.7%; in [11], 109%. Besides, the growth is 78.1% in [12]; 102% in test [13]; 71% in test [14]; 101% in test [15]; 97.1% in test [16]; 83.4% in test [17].

Turning to `NS(=O)(=O)c1ccc(CCN2C(=O)/C(=C\c3ccc(Cl)cc3)C=C2c2ccc(Oc3ccccc3)cc2)cc1`, the growth in test [1] was 73%; in [2], 60.1%; in test [3], 78.2%; in test [4], 65.8%; in test [5] it was 72.3%; in test [7] it was 80.8%. Besides, the growth was 81.4% in test [8]; 48.2% in [18]; 45.9% in [19]; 60.4% in test [9]; 71.4% in test [10]; 76.7% in test [11]. Moreover, the growth in test [12] is 87.5%; in [13] it was 93%; in [14] it was 78.8%; in [15], 81.3%; in test [16], 98.8%; in test [17] it was 78.3%.
